L3MBTL1 block = qHTS Assay for the Inhibitors of L3MBTL1 | hit rate 0.66% among 230,000 | AlphaScreen L3MBTL1–H3K9me1 peptide binding | Potency, µM (top dose mostly 57.1 µM), for inactives: at the top dose activity, negative = inhibition, actives largely listed as inhibitors | Lethal(3)malignant brain tumor-like protein 1 (Homo sapiens), Q9Y468; also: % is scaled to controls: 0 for no effect and ±100 for the full control effect; nearly all actives have a fitted effect of over 60% in size
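AlphaScreen proximity signal between nickel-chelate acceptor and streptavidin donor beads (final 10 ug/mL) reports binding of 50 nM L3MBTL1 to 75 nM biotin-H3 K9me1 peptide; complex incubated with compounds 30 min at room temperature; cefsulodin titration as control.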
HP1b chromo inh = HTS for Inhibitors of HP1-beta Chromodomain Interactions with Methylated Histone Tails; AID 540317, 2011; Potency, µM (series often up to 114 µM), for inactives: top-dose activity change, negative = inhibition, actives largely listed as inhibitors; Chromobox protein homolog 1 (Homo sapiens), P83916; hit rate 0.56% among 390,000; AlphaScreen HP1-beta / biotin-H3K9me3 peptide binding; also: nearly all actives have a fitted effect of over 70% in size
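HP1-beta protein (50 nM final) preincubated 30 min at room temperature with biotinylated H3(1-18)K9me3 peptide (50 nM) in PBS pH 7.4, 0.01% Tween-20, then compound added for 30 min. AlphaScreen streptavidin donor/nickel chelate acceptor beads (10 ug/mL final), 30 min dark, luminescence read.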
Sfp PPTase inh = qHTS Assay for Inhibitors of Bacillus subtilis Sfp phosphopantetheinyl transferase (PPTase). 4'-phosphopantetheinyl transferase ffp (Bacillus subtilis), Q9F4F7. Biochemical Sfp PPTase activity, qHTS. Potency, µM, for the others: largest response in the series, negative = inhibition, hits mostly inhibitors. hit rate 3.5% among 310,000;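 also: the enzyme is Sfp with the accession as filed and its product quenches rhodamine fluorescence; 0% = enzyme reaction without inhibitor and -100% = no enzyme wells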
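After 15 min at room temperature with compound, 15 nM Sfp received 5 uM rhodamine-CoA plus 12.5 uM BHQ-2-ybbR (50 mM Hepes pH 7.6, 10 mM MgCl2). Rate came from the fluorescence difference over 30 min, ex 525/em 598 nm.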
G9a inh = qHTS Assay for Inhibitors of Histone Lysine Methyltransferase G9a; Histone-lysine N-methyltransferase EHMT2 (Homo sapiens), Q96KQ7; hit rate 8.8% among 350,000; Potency, µM (series often up to 102 µM), for the others: at the highest dose activity, negative = inhibition, usual class: inhibitors; G9a H3K9 monomethylation, AlphaScreen, 2 h; AID 504332, 2011; also: % is scaled to controls: 0 for no effect and ±100 for the full control effect; nearly all actives have a fitted effect of over 75% in size
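Compounds were preincubated with 20 nM G9a for 15 min, after which biotinylated H3K9 peptide (500 nM) and SAM (20 uM) started a 2 h room-temperature reaction. Monomethylated product was quantified by antibody-based AlphaScreen chemiluminescence.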
BAZ2B inh = qHTS Assay for Inhibitors of BAZ2B | Bromodomain adjacent to zinc finger domain protein 2B (Homo sapiens), Q9UIF8 | Potency, µM (series often up to 114 µM), for the others: at the top dose activity change, negative = inhibition, hits mostly inhibitors | AlphaScreen BAZ2B-H3K14Ac peptide displacement | AID 504333, 2011 | hit rate 4.4% among 360,000; also: % is scaled to controls: 0 for no effect and ±100 for the full control effect; nearly all actives have a fitted effect of over 60% in size
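Protein-peptide AlphaScreen: BAZ2B 50 nM, b-H3K14Ac 50 nM, 1x PBS pH 7.4 + 0.01% Tween-20. Preincubation 30 min RT; cpd 30 min RT (top 110 uM); beads 20 min RT, light-protected.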
JMJD2A Tudor inh = qHTS Assay for Inhibitors of JMJD2A-Tudor Domain | Lysine-specific demethylase 4A (Homo sapiens), O75164 | AlphaScreen JMJD2A-Tudor / H3K4me3 peptide binding | Potency, µM (titrated, usually from 114 µM), for inactives: at the top dose activity change, negative = inhibition, hits mostly inhibitors | hit rate 4.4% among 390,000; also: % is scaled to controls: 0 for no effect and ±100 for the full control effect; nearly all actives have a fitted effect of over 50% in size
Starred values were filed as active, the others as inactive; ? = inconclusive; / = no result shown; ! = not active in a repeat; [ ] = remark or other dose. Rows were chosen to be rich in hits. Some 12% of all compounds tested hit in one or more screens of this group. Calls follow the shape of the dose curve; as a rule, active = well fitted curve in the direction sought with a large enough effect; inconclusive = small, poorly fitted or top-dose-only effect, or another doubt; inactive = no such curve, though single readings can be large; an effect the other way counts as inactive or inconclusive. Potency is read from the fitted curve at half-maximal effect.

SMILES	L3MBTL1 block	HP1b chromo inh	Sfp PPTase inh	G9a inh	BAZ2B inh	JMJD2A Tudor inh
COc1ccc(N2CCN(c3ncnc4c3[nH]c3ccccc34)CC2)cc1	/	-13.1%	-12.1%	12.6µM*	?	50.1µM*
COc1ccc(CNc2ccc(Cl)cc2)cc1Cn1ccnc1	/	?	13.6%	35.5µM*	25.1µM*	50.1µM*
OCc1cn(-c2ccccc2)nc1-c1cc2ccccc2o1	42.8%	34.1%	56.2µM*	/	0.8%	1.7%
CC(=O)c1cccc(NC(=O)Nc2cccs2)c1	/	1.4%	?	?	?	-22.9%
COC(=O)CSc1nc2ccc(C)cc2[nH]1	4.3%	34.2%	6.7%	28.2µM*	1.3%	-22.8%
O=C(CN1CSCC1=O)N1CCN(S(=O)(=O)c2cc(C(F)(F)F)ccc2Cl)CC1	3.1%	13.3%	/	9.0%	-3.4%	-13.1%
S=c1[nH]nc(-c2ccccc2)o1	-3.6%	13.8%	8.4%	?	79.4µM*	-25.3%[11.4 µM]
c1cn(-c2ccnc(-c3ccc4c(c3)OCO4)n2)cn1	/	/	-2.4%	-9.2%[0.501 µM]	/	/
Fc1ccc2c(c1)C1C=CCC1C(c1cc3c(cc1Br)OCO3)N2 (centres undefined)	-26.1%	-24.2%	?	-38.8%[12.7 µM]	-36.1%[57.1 µM]	44.7µM*
CN1CCC/C1=C1/C(=O)N(c2ccccc2)N=C1NC(=O)Nc1cccc(Cl)c1	-5.6%	-16.0%	6.5%	-36.3%	-17.6%	20µM*
Oc1cccc(Nc2ccccc2)c1	-10.3%	-9.5%	/	-4.4%[0.501 µM]	?	-31.0%
COc1ccc(COC(=O)N/N=C2/C[C@@H](O)[C@@H](O)[C@@H]3[C@@H]4C(=O)N(C(C)(C)C)C(=O)[C@H]4CC[C@H]23)cc1	/	/	7.3%	/	/	/
Cc1nc2ccccn2c1C(=O)NNC(=S)Nc1ccccc1	8.4%	35.6%	7.2%	-129.7%[59 µM]	-17.3%	-11.9%
Oc1ccc(N=C/C=C/c2cccc(Br)c2)cc1-c1nc2ccccc2s1	?	-15.4%	?	7.94µM*	?	?
CC(=O)c1cccc(NC(=O)Cn2ccn3nc(-c4ccccc4)cc3c2=O)c1	/	9.9%	/	15.5%[59 µM]	-2.0%	-4.0%
COCC(=O)N1CCC2(CCN(Cc3ccncc3)CC2)CC1	/	/	40.9%	-5.1%[12.7 µM]	/	/
C=CCc1ccc(OCCOCCNCCOC)c(OC)c1	?	27.3%	19.7%	-3.4%	-10.2%	-21.9%
O=c1[nH]c2cc3c(cc2cc1C(c1nnnn1CC1CCCO1)N1CCCCCC1)OCO3 (centres undefined)	-5.6%	/	-2.3%	?	-2.2%	/
CC(C)C(=O)NNc1ccccc1	-1.1%	28.3%	-1.8%	-4.7%[59 µM]	5.3%	-4.8%
CCOC(=O)c1cccc(NC(=O)CN2CCN(c3ccc(OC)cc3)CC2)c1	-1.2%	-24.4%	-3.1%	56.2µM*	?	?
CC(=O)C1=C(c2ccccc2)NC(=S)NC1c1ccc(O)c(O)c1 (centres undefined)	?	24.2%	-20.0%	8.91µM*	?	-16.1%
COc1ccc(CCN2CC(C(=O)N(C)Cc3ccc(C)o3)CCC2=O)cc1 (centres undefined)	/	29.2%	22.4µM*	?	-10.4%	-13.5%
CC(=O)C1=C(c2ccccc2)NC(=O)NC1c1ccc(O)c(O)c1 (centres undefined)	?	-16.5%	44.7µM*	/	?	12.6µM*
O=C(CSC1=NNC(c2ccccn2)S1)Nc1ccc(C(F)(F)F)cc1 (centres undefined)	/	14.7%	10.0%	12.5%	56.2µM*	39.8µM*
CCOC(=O)c1c(N)sc(=S)c2c1CCC2	?	?	31.6µM*	?	44.7µM*	?
SMILES	L3MBTL1 block	HP1b chromo inh	Sfp PPTase inh	G9a inh	BAZ2B inh	JMJD2A Tudor inh
NC(CSCC(=O)O)C(=O)O (centres undefined)	/	/	8.8%	-25.3%[59 µM]	/	/
CCOc1ccccc1CNC(=O)CN1C(=O)CCc2cc(S(=O)(=O)N3CCCCC3)ccc21	/	36.2%	/	32.5%[59 µM]	-28.2%	-2.0%
CC(=O)Nc1cccc(Nc2nc(-c3ccccc3)nc3ccccc23)c1	/	34.4%	6.9%	7.6%	0.6%	0.0%
CCN1/C(=C/c2ccc3cc(C)ccc3[n+]2C)Sc2ccc3sccc3c21	-23.2%	-15.9%	-20.8%	15.8µM*	44.7µM*	14.1µM*
Cn1nnc(C(O)CNCc2ccc(Cl)cc2)n1 (centres undefined)	/	32.1%	6.3%	-48.0%[59 µM]	-31.3%	-2.5%
Cc1ccc(S(=O)(=O)NCCc2ccc(S(N)(=O)=O)cc2)cc1	/	54.2%	5.3%	14.1µM*	2.1%	21.1%
COC(=O)c1ccc(NC(=O)c2nc(S(=O)(=O)Cc3cccc(C)c3)ncc2Cl)cc1	/	14.2%[57 µM]	?	2.1%	-17.2%	-22.1%
CC1SC(=NC(=O)c2ccncc2)NC1=O (centres undefined)	5.5%	4.1%	10.7%	39.8µM*	-19.9%	-8.2%
O=C(CCC1CCCN(C(=O)CCC(F)(F)F)C1)NCc1ccc(F)c(F)c1 (centres undefined)	-9.1%	45.4%	-5.6%	-3.5%	-24.2%	-5.3%[57.1 µM]
CC(C)N(CCCNC(=O)c1ccc(N2CCCC2=O)cc1)Cc1ccccc1	/	19.0%[57 µM]	9.0%	9.0%[59 µM]	-20.0%	-3.3%
O=S(=O)(O)c1cc(O)c(N=Nc2ccc(O)cc2O)c2ccccc12	/	?	/	/	/	3.55µM*
S=c1[nH]nc(-c2cc(-c3ccccn3)nc3ccccc23)o1	/	41.5%	-8.0%	?	-0.6%	-7.7%
C/C(=N\NC(=O)CSCc1ccccc1Cl)c1cc(O)ccc1O	-28.6%	?	?	/	39.8µM*	?
O=C(COC(=O)C1CC(=O)N(Cc2ccco2)C1)c1ccc(OC(=O)c2ccco2)cc1 (centres undefined)	17.8µM*	?	12.6µM*	8.91µM*	25.1µM*	35.5µM*
CC(=O)NCCC(=O)Nc1cc(S(=O)(=O)Nc2ccc(Cl)cc2)ccc1N1CCCC1	/	-13.0%	79.4µM*	22.4µM*	-10.2%	?
Cc1cccc(NC(=O)CCn2nc(-c3ccccc3)c3ccccc3c2=O)c1	/	29.2%	/	3.5%[59 µM]	-11.8%	-23.8%
O=C(Oc1ccc(C(=S)N2CCCCC2)cc1)c1ccccc1	-20.5%	?	22.4µM*	35.5µM*	-15.9%	-20.6%
